# In all, about 190,000 compounds went through this assay and about 3,500 (1.8%) were called active. What follows is part of a selection rich in actives, with near analogues and random picks from the rest. A number with no mark means an inactive call.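 How the source made its calls: active means inhibition above a set limit, 3 SD over mean compound inhibition (cut at about 8.4% in these data); inactive means the rest.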
# Assay: RAM signaling blockers in budding yeast – dse1pr::URA3 reporter, 5-FOA selection, primary screen (AID 868);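 further: 0% = DMSO-only wells with no growth and 100% = 10 µM 1-NA-PP1 full growth; inhibition rescues growth on 5-FOA so higher OD means more RAM inhibition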
# Conditions: S. cerevisiae dse1pr::URA3 reporter, 5-FOA growth OD615, 2 d; at 50 µM; hits give high values; analog-sensitive cbk1-as2 kinase mutant strain
row,SMILES,inhibition
1,COc1ccc(/C=C/C(=O)c2ccc(NS(=O)(=O)c3ccc(C)cc3)cc2)cc1O,11.1% (active)
2,COC(=O)N/N=C/c1ccc(/C=N/NC(=O)OC)cc1,1.05%
3,Cc1ccc(-c2csc(N(Cc3ccco3)C(=O)c3cccs3)n2)cc1,8.42% (active)
4,Cc1cc(C2=NNC(=Nc3ccc(S(=O)(=O)N4CCOCC4)cc3)SC2)c(C)n1CC1CCCO1 (centres undefined),5.9%
5,CCNc1nc(-c2cc3ccccc3o2)cs1,2.09%
6,CC(=O)c1ccc(S(=O)(=O)Nc2ccc(C(=O)NCC(c3ccccc3)N(C)C)cc2)cc1 (centres undefined),1.76%
7,N#C/C(=C1\CCCN1)c1nc(-c2ccccc2)cs1,3.76%
8,O=C(CCCN1C(=O)/C(=C\c2ccco2)SC1=S)Nc1cccc2ccccc12,4.94%
9,CCC(=O)Nc1c(S(=O)(=O)c2ccccc2)c2nc3ccccc3nc2n1Cc1ccccc1,2.78%
10,CCOc1ccc(CN(Cc2ccco2)S(=O)(=O)c2ccc(-n3cnnn3)c(OC)c2)cc1,6.13%
11,Cc1cc(C)n(Cc2cnc(N3CCOCC3)s2)n1,0.36%
12,CN(C)S(=O)(=O)c1cccc(NC(=O)COC(=O)c2cc(=O)[nH]c(=O)[nH]2)c1,0.97%
13,Cc1ccc(C(=O)NC(=S)NCc2cccnc2)cc1,5.38%
14,CC1=C(C)CC(C(=O)NC(C)CCc2ccccc2)C(C(=O)O)C1 (centres undefined),0.85%
15,COc1ccc(/C=C2\CCCC3C2=NN(C(=O)c2scnc2C)C3c2ccc(OC)cc2)cc1 (centres undefined),8.89% (active)
16,COc1ccc(C2CC(c3cccs3)=NN2C(=O)CSc2nncs2)cc1OC (centres undefined),-0.13%
17,Cc1cc(Cl)ccc1OCCCC(=O)NCc1ccccn1,-1.48%
18,CCOc1ccc(/C=N/Nc2nncc(-c3ccccc3)n2)cc1OC,-0.12%
19,CCCCNC(=O)CSc1nc2ccc(NC(=O)CSc3nnc(COc4ccccc4C)n3C)cc2s1,6.51%
20,C=C(C)CNC(=S)N/N=C/c1ccccc1OCC(=O)O,0%
21,Cc1ccc(Cl)cc1NC(=O)COC(=O)C1CCCCC1,1.91%
22,Cc1ncoc1C(=O)N1CCCC(C(=O)c2ccc3c4c(cccc24)CC3)C1 (centres undefined),1.14%
23,O=C(NCc1ccccc1)C1=C[C@@H](C2CCCCC2)C[C@@H](OCc2ccc(CO)cc2)O1,16.7% (active)
24,CCOC(=O)CC1C(=O)NCCN1C(=O)COc1ccc(Br)cc1C (centres undefined),-0.4%
25,O=C(O)C1CCCN(S(=O)(=O)c2cccc3cccnc23)C1 (centres undefined),2.19%
26,COc1ccc(NC(=O)CN(C)S(=O)(=O)c2ccccc2)cc1OC,0.34%
27,Cc1cc(C)cc(NC(=O)CSCc2cnn(-c3ccccc3)c2-n2cccc2)c1,13.3% (active)
28,Cc1cc(C)c(C2C3=C(Nc4c2c(C)nn4-c2ccccn2)c2ccccc2C3=O)c(C)c1 (centres undefined),9.18% (active)
29,CCOc1ccc(C(=O)Nc2cc(OC)ccc2OC)cc1,0.11%

# Reference: PubChem BioAssay AID868 (SRMLSC, 2007)
